From PubChem BioAssay AID2685 (National Center for Advancing Translational Sciences (NCATS), 2010) come the findings set out here.

The campaign covered roughly 320,000 compounds. About 2,100 (0.66%) were called active. Not shown: some 53% with an inconclusive outcome. The call rests on the fitted dose curve; in most records, active means well fitted inhibition curve with a large enough effect in the signal ratio, with a control signal flat (not every such curve was filed as active); inconclusive means small, poorly fitted or top-dose-only effect, or effect the other way, or a change in a side signal; inactive means flat fitted curve, though single readings scatter; the % refers to the signal ratio. For the sample, actives were picked, then their nearest neighbours and some compounds at random.
Potency means the concentration at half of the fitted maximal effect.

This assay is described as follows: qHTS Assay for Lipid Storage Modulators in Drosophila S3 Cells.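 On cell number change: cells counted by Cell Tracker Red CMTPX staining in the red channel.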 On lipid storage change, negative = inhibition: on the % scale 0 is the no-effect control and ±100 the full control effect. The conditions noted are these: BODIPY lipid droplet fluorescence, 18-24 h, cells fed with added oleic acid; cell number change: measured here: cell count max response; series mostly up to 46.1 µM; lipid storage change, negative = inhibition: at the top concentration. Summed up:
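Laser-scanning cytometry quantifies lipid droplet accumulation (500–530 nm total intensity; droplet/cell object ratio) in oleic acid-fed (400 uM added) Drosophila S3 cells treated with a concentration series. 20 uM Triacsin C defined 100% inhibition.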
As to `O=C(CSc1nnc2c(Cl)cc(Cl)cn12)N1CCN(S(=O)(=O)c2ccccc2)CC1`, the “lipid storage change, negative = inhibition” value is 29.6% (inactive) and the cell number change was 0.68%.

With `COC(=O)CNC(=O)COc1ccccc1`, the Potency is 25.9 µM (active) and the cell number change is 0.31%.

`CNc1oc(C)nc1S(=O)(=O)c1ccc(C)cc1`: the “lipid storage change, negative = inhibition” value was -9.91% (inactive) and the cell number change is -20.3%.

As to `CC(C)OP(=O)(OC(C)C)C(Nc1ccccc1)c1ccc2c(c1)OCO2` (stereo not given), the “lipid storage change, negative = inhibition” value was -18.8% (inactive) and the cell number change is -17%.

On to `Cn1c2c(c(=O)n(C)c1=O)C(NC(=O)c1cccs1)(C(F)(F)F)C(=O)N2` (stereo not given), for which the “lipid storage change, negative = inhibition” value was -10.5% (inactive) and the cell number change stood at -6.48%.

As for `O=[N+]([O-])c1ccc(S(=O)(=O)CC2CSc3nc4ccccc4n32)cc1` (stereo not given), the Potency was 32.6 µM (active) and the cell number change is -0.884%.

As for `C=C1CCN(C(C(=O)OC)C(C)C)S(=O)(=O)c2ccccc21` (stereo not given), the “lipid storage change, negative = inhibition” value is -1.62% (inactive) and the cell number change is 0.159%.

Take `Cc1ccnc(Sc2ncccc2[N+](=O)[O-])n1`: the Potency was 29.1 µM (active) and the cell number change is -11.7%.

Regarding `O=C(Nc1ccc(Cl)cc1)C1CCC(=O)N1Cc1ccccc1Cl` (stereo not given), the molecule was classed as inactive and the cell number change turned out to be -16.5%.

On to `COc1ccc2c(c1)[C@H]1[C@H](CO2)[C@H](c2ccccc2)[C@]2(C)C(=O)Nc3ccccc3C(=O)N12`, for which the “lipid storage change, negative = inhibition” value is 7.61% (inactive) and the cell number change was determined as -2.57%.

`CN1CCN(CCC(=O)Nc2ccc(F)c(F)c2)CC1`: the “lipid storage change, negative = inhibition” value was -5.86% (inactive) and the cell number change is -0.365%.

`COc1ccc(CCNC(=O)Cn2cccc2C(=O)c2ccccc2)cc1OC`: the Potency is 25.9 µM (active) and the cell number change stood at -21.4%.

Regarding `N#Cc1ccc(/C=N/NC(=O)c2cc(-c3cccs3)nc3ccccc23)cc1`, the “lipid storage change, negative = inhibition” value was 21.4% (inactive) and the cell number change worked out at 12.5%.

In the case of `O=C(O)/C(=C\C(=O)c1ccccc1)Nc1ccccc1`, the “lipid storage change, negative = inhibition” value is 19.7% (inactive) and the cell number change was 1.05%.

On to `CCOC(=O)C(=CNc1ccc(S(N)(=O)=O)cc1)C(=O)OCC`, for which the “lipid storage change, negative = inhibition” value was -10.1% (inactive) and the cell number change worked out at -11.4%.

In the case of `O=C(NCCN1CCOCC1)c1sc2ccccc2c1Cl`, the “lipid storage change, negative = inhibition” value was -5.29% (inactive) and the cell number change is -1.8%.

With `Cn1cnnc1SCC(=O)N1c2ccccc2-c2c(ssc2=S)C1(C)C`, the “lipid storage change, negative = inhibition” value was 10.2% (inactive) and the cell number change worked out at 1.3%.

For `O=C(N=C1SC2CS(=O)(=O)CC2N1CCc1ccccc1)C1CCCCC1` (stereo not given), the result was inactive.

Turning to `COc1ccc(N2CCn3c2nc2c3c(=O)n(CCN3CCOCC3)c(=O)n2C)cc1`, the “lipid storage change, negative = inhibition” value is 22.2% (inactive) and the cell number change was -1.98%.

Consider `Cc1nnc2c(NC3CCCC3)nc3ccccc3n12`, for which the outcome was inactive and the cell number change worked out at 9.22%.

Regarding `Cc1ccc2c(c1)N(C(=O)CSc1nncn1C)C(C)(C)c1ssc(=S)c1-2`, the “lipid storage change, negative = inhibition” value was -13.1% (inactive) and the cell number change was -13.4%.

Consider `COc1cc(OC)c(OC)cc1/C=N/n1c(C)nc2ccccc2c1=O`, for which the molecule was classed as inactive and the cell number change is 16.2%.

As for `CCOC(=O)Cc1csc(NS(=O)(=O)c2ccc(C(F)(F)F)cc2)n1`, the “lipid storage change, negative = inhibition” value was 8.18% (inactive) and the cell number change is 3.37%.

Turning to `CSc1nnc(C)c(=O)n1COC(=O)COc1ccc(Cl)cc1`, the “lipid storage change, negative = inhibition” value was 8.1% (inactive) and the cell number change was 11.4%.

For `O=C(Cc1ccccc1)NCc1n[nH]c(=S)n1-c1ccc(Br)cc1`, the “lipid storage change, negative = inhibition” value was 1.65% (inactive) and the cell number change was 12.1%.

For the molecule `COc1cccc(C(=O)N(Cc2nc(-c3cccc(C)c3)no2)C(C)C)c1OC`, the Potency was 18.4 µM (active) and the cell number change is -16.8%.

As to `CN(C(=O)CSc1nnc(-c2ccc(C(C)(C)C)cc2)n1C)C1CCS(=O)(=O)C1` (stereo not given), the Potency is 10.3 µM (active) and the cell number change amounted to 3.86%.

With `Cc1nnc(NC(=O)CSc2ccc(-c3ccco3)nn2)s1`, the “lipid storage change, negative = inhibition” value is 1.52% (inactive) and the cell number change amounted to 17.1%.

With `Cc1ccccc1-n1ncc2c1CC(C)(C)CC2NC(=O)CCN1CCCCC1=O` (stereo not given), the “lipid storage change, negative = inhibition” value was -16.5% (inactive) and the cell number change is -9.29%.

Regarding `COc1ccccc1Oc1nc([N+](=O)[O-])nn1CC(N)=O`, the molecule was classed as inactive and the cell number change was -6.43%.

As for `O=C(CSc1ccc2ccccc2n1)NCc1ccc2c(c1)OCO2`, the “lipid storage change, negative = inhibition” value is 19.1% (inactive) and the cell number change was 26.9%.

With `CCC(C)NC(=O)c1c(N)n(/N=C/c2ccccn2)c2nc3ccccc3nc12` (stereo not given), the “lipid storage change, negative = inhibition” value was 16.9% (inactive) and the cell number change came out at 8.8%.

Regarding `O=C(CN1CCN(c2ccccc2F)CC1)Nc1ccc2c(c1)CCC2`, the “lipid storage change, negative = inhibition” value was 16.4% (inactive) and the cell number change was -8.56%.

As for `O=C(COC(=O)c1cccc(S(=O)(=O)N2CCc3ccccc32)c1)Nc1ncc(C(F)(F)F)cc1Cl`, the “lipid storage change, negative = inhibition” value was -12.9% (inactive) and the cell number change was -1.02%.

On to `COc1cc(/C=C2\C(=N)N3N=CSC3=NC2=O)ccc1OS(=O)(=O)c1ccccc1`, for which the Potency was 2.06 µM (active) and the cell number change was -21.2%.

`CC(C)(C)OC(=O)NOCC(=O)N(Cc1ccccc1)CC(O)COc1ccccc1` (stereo not given): the Potency was 7.31 µM (active) and the cell number change is -1.25%.

In the case of `COc1ccccc1CNC(=O)CCn1c(=O)[nH]c2ccsc2c1=O`, the “lipid storage change, negative = inhibition” value was 1.06% (inactive) and the cell number change was -12.6%.

Regarding `COc1ccc(-c2cc(C(=O)c3c(N)n(C)c(=O)n(C)c3=O)c3ccccc3n2)cc1`, the “lipid storage change, negative = inhibition” value was 15.1% (inactive) and the cell number change is 0.639%.

As to `Cc1c2ccccc2nc2c(F)c(N(C)C)c(F)c(F)c12`, the “lipid storage change, negative = inhibition” value was -15.5% (inactive) and the cell number change is -4.76%.

On to `O=C(Nc1nncs1)c1ccc2c(c1)OCO2`, for which the Potency is 4.61 µM (active) and the cell number change amounted to 11.7%.

As to `O=C(C[n+]1ccccc1)N/N=C/c1cccc(Cl)c1Cl`, the “lipid storage change, negative = inhibition” value was -4.8% (inactive) and the cell number change is 4.15%.

Regarding `CCN(C(=O)COC(=O)CCOc1ccccc1)c1c(N)n(Cc2ccccc2)c(=O)[nH]c1=O`, the “lipid storage change, negative = inhibition” value is 6.7% (inactive) and the cell number change came out at 3.61%.

On to `O=C(CN1CC(c2ccccc2)CC1=O)OCc1cccc(Br)c1` (stereo not given), for which the “lipid storage change, negative = inhibition” value is -6% (inactive) and the cell number change is 15.3%.

As to `O=C(NCCS(=O)(=O)c1ccc(Br)cc1)c1ccccc1`, the “lipid storage change, negative = inhibition” value is -10.3% (inactive) and the cell number change is 14%.

In the case of `CCc1ccccc1N(CC(=O)NCC1CCCO1)C(=O)CCC(=O)Nc1cc(C)on1` (stereo not given), the Potency is 25.9 µM (active) and the cell number change is 7.08%.

For the molecule `COc1ccc(OC)c(NC(=O)CCN2CCCCC2)c1`, the “lipid storage change, negative = inhibition” value was -44.8% (inactive) and the cell number change was -3.94%.

Consider `CC(C)(C)[C@H]1CCC(=O)N([C@H](CN=[N+]=[N-])Cc2ccccc2)CC1`, for which the “lipid storage change, negative = inhibition” value was 1.61% (inactive) and the cell number change is 22%.

Regarding `Cc1ccccc1OCCC(=O)OCC(=O)Nc1ccc(C(N)=O)cc1`, the “lipid storage change, negative = inhibition” value was 3.07% (inactive) and the cell number change was 0.749%.
